A short description of test [1]: optical density shifts of acrAB sulA E. coli – strain DRC41, OD650, 48 h, E. coli filamentation inducer project, primary screen (AID 1152).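 Note: E. coli MC1000 strain DRC41 lacking acrAB efflux pump and sulA.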 The note with it: higher = more signal, called active from +8 up or from −8 down.
The nature of test [2]: probe aLefty1 binding on compound microarray – biochemical, small-molecule microarray, 635/667 nm fluorescence, primary screen (AID 1153).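 Note: score merges spot fluorescence with signal-to-noise ratio from the scanned slide images.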 Particulars: higher = more signal.
Test [3] in a line: plasmodial surface anion channel blockers, osmotic lysis – cell-based, P. falciparum Indochina, OD700, 1 h, primary screen (AID 1154). The note with it: P. falciparum Indochina infected RBC osmotic lysis, higher = more signal, called active from +8 up or from −8 down.
The nature of test [4]: plasmodial surface anion channel blockers, osmotic lysis – cell-based, P. falciparum Indochina, OD700, 2 h, primary screen (AID 1155).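 Note: lysis reports solute entry through the parasite surface anion channel PSAC.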 Particulars: P. falciparum Indochina infected erythrocytes, higher = more signal, called active from +8 up or from −8 down.
The nature of test [5]: changes in parasitized red cell lysis, either direction – P. falciparum Indochina, OD700, 3 h, PSAC antagonist project, primary screen (AID 1156). The note with it: P. falciparum-infected erythrocytes, osmotic lysis, higher = more signal, called active from +8 up or from −8 down.
Test [6] in a line: plasmodial surface anion channel blockers, osmotic lysis – cell-based, P. falciparum Indochina, OD700, 18 h, primary screen (AID 1157). Particulars: P. falciparum Indochina infected erythrocytes, osmotic lysis OD700, 18 h; higher = more signal, called active from +8 up or from −8 down.
Test [7] in a line: S6 kinase pathway phospho-S6 level changes – cell-based, A549, cytoblot, luminescence, serum-stimulated, primary screen (AID 1158).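 Note: serum-stimulated A549 lung adenocarcinoma cells; signal is phosphorylated S6 detected by cytoblot immunostaining with HRP secondary.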 The note with it: 5 h, higher = more signal.
The target of test [8] is NADPH oxidase 2 (Homo sapiens) (UniProt P04839). Kind of test: compounds shifting NOX2 Amplex Red fluorescence – cell-based, HEK293-NOX2, PMA-stimulated, NOX inhibitor project, primary screen (AID 1159). Note: test concentration not given here. The note with it: 45 min, higher = more signal, called active from +8 up or from −8 down.
In test [9] the target is NADPH oxidase 4 (Homo sapiens) (UniProt Q9NPH5). Description: compounds shifting NOX4 Amplex Red fluorescence – cell-based, HEK293-NOX4, tetracycline-induced, NOX inhibitor project, primary screen (AID 1160). The note with it: HEK293-NOX4, Amplex Red H2O2 fluorescence, 45 min; higher = more signal, called active from +8 up or from −8 down.
The target in test [10] is NADPH oxidase 5 (Homo sapiens) (UniProt Q96PH1). Kind of test: compounds shifting NOX5 Amplex Red fluorescence – cell-based, HEK293-NOX5, NOX inhibitor project, primary screen (AID 1161). The note with it: HEK293-NOX5, ionomycin, 45 min, higher = more signal.
The nature of test [11]: compound effects on lung adenocarcinoma cell viability – A549, calcein-AM fluorescence, 48 h, basal, profiling panel (AID 1162). Note: test concentration not given here. Particulars: higher = more signal.
Test [12] can be described thus: compound effects on differentiated 3T3-L1 adipocyte viability – cell-based, 3T3-L1 adipocytes, calcein-AM fluorescence, 48 h, basal, profiling panel (AID 1163). Note: test concentration not given here. Particulars: 3T3-L1 adipocytes viability, higher = more signal.
Test [13] is described as follows: compound effects on hepatocellular carcinoma cell viability – HepG2, calcein-AM fluorescence, 48 h, basal, profiling panel (AID 1164). Note: test concentration not given here. The note with it: higher = more signal.
Test [14] in a line: compound effects on multiple myeloma cell viability – MM1S, calcein-AM fluorescence, 48 h, basal, profiling panel (AID 1165).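 Note: viability of MM1S multiple myeloma cells under basal unstimulated conditions; test concentration not given here.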 Particulars: higher = more signal.
Test [15] in a line: calcein-AM signal in unstimulated myeloma cells – cell-based, calcein-AM fluorescence, 48 h, PK04 Diversity Set, profiling panel (AID 1166).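 Note: cells grown under basal conditions without added stimulus; test concentration not given here.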 The note with it: RPMI8226 myeloma viability, higher = more signal.
Test [16] is described as follows: JC-1 mitochondrial signal, unstimulated HepG2 cells – cell-based, JC-1 fluorescence, 24 h, 100 nL compound, profiling panel (AID 1167). Note: test concentration not given here. Particulars: HepG2 mitochondrial potential, higher = more signal.
Test [17] can be described thus: JC-1 mitochondrial signal, unstimulated adipocytes – cell-based, JC-1 fluorescence, 3T3-L1 adipocytes, 24 h, 100 nL compound, profiling panel (AID 1168). Note: test concentration not given here. Particulars: JC-1 mitochondrial fluorescence, higher = more signal, called active from +8 up or from −8 down.
Test [18] in a line: JC-1 mitochondrial signal, unstimulated myeloma cells – cell-based, JC-1 fluorescence, RPMI8226, 24 h, 100 nL compound, profiling panel (AID 1169). Note: test concentration not given here. The note with it: JC-1 mitochondrial potential fluorescence, higher = more signal.
The nature of test [19]: JC-1 mitochondrial signal, unstimulated MM1S myeloma – cell-based, JC-1 fluorescence, 24 h, 100 nL compound, profiling panel (AID 1170). Note: test concentration not given here. The note with it: MM1S mitochondrial potential, higher = more signal.
Test [20] is described as follows: resazurin metabolic signal in A549 cells – cell-based, resazurin fluorescence, 24 h, PK04 Diversity Set, profiling panel (AID 1171). Note: test concentration not given here. Particulars: A549 viability, higher = more signal, called active from +8 up or from −8 down.

Active and inactive are the calls of the source.

Sequence of NADPH oxidase 4 (Homo sapiens) (Q9NPH5 whole entry, looked up): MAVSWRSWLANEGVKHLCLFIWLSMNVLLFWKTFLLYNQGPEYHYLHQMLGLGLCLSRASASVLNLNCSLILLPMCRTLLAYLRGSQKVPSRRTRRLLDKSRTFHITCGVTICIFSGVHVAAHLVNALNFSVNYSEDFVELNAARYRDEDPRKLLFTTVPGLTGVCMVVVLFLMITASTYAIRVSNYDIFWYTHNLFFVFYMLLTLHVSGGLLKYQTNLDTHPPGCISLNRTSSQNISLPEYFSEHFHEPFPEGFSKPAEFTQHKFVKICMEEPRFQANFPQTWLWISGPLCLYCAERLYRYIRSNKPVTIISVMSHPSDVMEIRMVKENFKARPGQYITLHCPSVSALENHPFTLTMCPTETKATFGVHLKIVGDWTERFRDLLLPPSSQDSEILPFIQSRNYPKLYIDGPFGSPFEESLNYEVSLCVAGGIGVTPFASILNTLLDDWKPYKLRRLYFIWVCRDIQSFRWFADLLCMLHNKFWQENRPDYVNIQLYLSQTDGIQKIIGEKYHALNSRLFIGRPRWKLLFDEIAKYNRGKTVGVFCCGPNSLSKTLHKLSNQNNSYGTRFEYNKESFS
Sequence of NADPH oxidase 2 (Homo sapiens) (P04839 whole entry, looked up): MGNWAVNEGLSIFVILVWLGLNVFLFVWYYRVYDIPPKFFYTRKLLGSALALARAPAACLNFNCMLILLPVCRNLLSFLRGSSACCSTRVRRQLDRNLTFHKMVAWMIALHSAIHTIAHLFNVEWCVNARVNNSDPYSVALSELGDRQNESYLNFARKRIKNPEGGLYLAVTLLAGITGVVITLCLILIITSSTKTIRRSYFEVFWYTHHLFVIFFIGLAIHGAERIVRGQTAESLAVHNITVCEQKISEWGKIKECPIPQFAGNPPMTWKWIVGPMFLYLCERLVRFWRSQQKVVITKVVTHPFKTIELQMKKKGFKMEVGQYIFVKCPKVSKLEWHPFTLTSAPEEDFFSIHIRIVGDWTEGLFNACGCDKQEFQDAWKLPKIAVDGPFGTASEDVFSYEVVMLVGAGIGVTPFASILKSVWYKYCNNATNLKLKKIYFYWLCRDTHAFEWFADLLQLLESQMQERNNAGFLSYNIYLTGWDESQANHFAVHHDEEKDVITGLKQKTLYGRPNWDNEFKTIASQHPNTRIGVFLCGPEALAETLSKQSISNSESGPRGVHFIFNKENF
Sequence of NADPH oxidase 5 (Homo sapiens) (Q96PH1 whole entry, looked up): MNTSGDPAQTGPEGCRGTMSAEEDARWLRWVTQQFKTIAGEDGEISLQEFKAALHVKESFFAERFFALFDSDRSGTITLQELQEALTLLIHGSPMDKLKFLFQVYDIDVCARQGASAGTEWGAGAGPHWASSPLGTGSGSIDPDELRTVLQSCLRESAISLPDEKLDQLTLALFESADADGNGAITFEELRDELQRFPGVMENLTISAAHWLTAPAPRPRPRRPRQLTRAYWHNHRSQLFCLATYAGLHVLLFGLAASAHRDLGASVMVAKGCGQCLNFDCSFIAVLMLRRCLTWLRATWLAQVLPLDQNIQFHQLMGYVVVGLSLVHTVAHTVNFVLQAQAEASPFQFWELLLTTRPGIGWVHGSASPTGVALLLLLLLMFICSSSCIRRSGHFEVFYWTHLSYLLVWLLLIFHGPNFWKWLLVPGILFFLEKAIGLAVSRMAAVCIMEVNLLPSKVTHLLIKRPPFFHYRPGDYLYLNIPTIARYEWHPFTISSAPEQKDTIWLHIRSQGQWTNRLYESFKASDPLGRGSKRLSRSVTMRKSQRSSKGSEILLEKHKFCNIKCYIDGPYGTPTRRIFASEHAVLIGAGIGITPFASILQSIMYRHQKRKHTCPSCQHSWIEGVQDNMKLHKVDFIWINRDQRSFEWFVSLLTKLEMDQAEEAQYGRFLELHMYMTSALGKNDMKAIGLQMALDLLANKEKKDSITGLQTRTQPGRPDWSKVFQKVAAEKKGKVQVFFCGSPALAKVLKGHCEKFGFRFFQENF

For `CC(C)[Si](C#CCCCC#N)(O[C@H](c1ccccc1)c1cn([C@H](C)c2ccccc2)nn1)C(C)C`, the z-score in test [1] was 1.03 (inactive); in test [3] it was 1.66 (inactive); in test [4], 0.878 (inactive); in test [5], 0.0478 (inactive); in test [6] it was 0.211 (inactive); in [7], 0.147. For the same compound, the z-score in test [8] is 1.19 (inactive); in test [9] it was 0.406 (inactive); in test [10], 0.255; in test [11] it was -1.38; in [12] it was -0.348; in test [13], 0.571. In addition, the z-score in test [14] was -0.057; in [15], -2.68; in test [16], 6.54; in test [17] it was -0.289 (inactive); in test [18], 0.0785; in [19] it was -0.733. Also, the z-score in test [20] is 1.07 (inactive). The compound also returned a composite z-score in [2] of -0.0984.

As to `N#Cc1ccc(C(O)C2C=CC3C(=O)N(c4ccccc4)C(=O)C3N2Nc2ccc([N+](=O)[O-])cc2)cc1` (stereo not given), the z-score in test [1] was -0.955 (inactive); in test [3], 25.8 (active); in test [4] it was 12.8 (active); in test [5], 2.25 (inactive); in test [6], 1.56 (inactive); in test [7], -0.283. The z-score in test [8] was -0.562 (inactive); in [9], -2.25 (inactive); in test [10], -1.83; in test [11], -0.211; in test [12], -1.46; in test [13], 0.436. The z-score in test [14] is -0.0671; in [15] it was -0.333; in [16] it was -2.66; in test [17], -1.78 (inactive); in test [18], 0.5; in test [19], -1.43. The z-score in test [20] was -0.233 (inactive). Also, the composite z-score in test [2] was determined as 0.391.

Take `N#Cc1ccc(C(O)C2C=CC3C(=O)NC(=O)C3N2Nc2ccccn2)cc1` (stereo not given): the z-score is 0.261 (inactive) in test [1]; 0.104 (inactive) in [3]; -0.88 (inactive) in [4]; -0.138 (inactive) in test [5]; -1.01 (inactive) in test [6]; -0.0329 in test [7]. Besides, the z-score in [8] was -1.73 (inactive); in test [9] it was -2.92 (inactive); in test [10] it was -1.67; in test [11], 0.517; in test [12] it was -0.239; in test [13], 1.43. Also, the z-score was 0.435 in [14]; -0.792 in test [15]; -0.183 in test [16]; -0.277 (inactive) in test [17]; 0.274 in [18]; -0.839 in [19]. The z-score in test [20] is -1.36 (inactive). In addition, the composite z-score in test [2] was found to be 0.0341.

On to `COCCOC(=O)N1C(=O)[C@@]2(c3cc(C#CCC(C(=O)OC)C(=O)OC)ccc31)[C@H](C(=O)N1CCCCCCC1)[C@H]1C(=O)O[C@H](c3ccccc3)[C@H](c3ccccc3)N1[C@@H]2c1ccccc1OCCO`, for which the z-score in [1] is 0.822 (inactive); in test [3] it was 2.04 (inactive); in test [4], -0.228 (inactive); in test [5] it was 0.489 (inactive); in test [6] it was -1.21 (inactive); in test [7], 2.14. For the same compound, the z-score in test [8] is -0.817 (inactive); in test [9], -0.194 (inactive); in [10], -1.87; in test [11] it was -0.143; in test [12], 1.83; in [13], 0.0429. Further, the z-score in test [14] was -0.284; in test [15] it was -1.56; in test [16] it was -0.747; in test [17], 2.14 (inactive); in test [18], -0.124; in test [19] it was -0.892. Also, in test [20], the z-score was 0.822 (inactive). Also, in [2], the composite z-score was 2.72.

Regarding `C=CCNC(=O)[C@H]1[C@@H]2C(=O)O[C@@H](c3ccccc3)[C@@H](c3ccccc3)N2[C@@H](c2ccc(O)cc2)[C@]12C(=O)Nc1ccc(C#CC3=CCCCC3)cc12`, the z-score in test [1] was -0.164 (inactive); in test [3], 1.54 (inactive); in [4] it was 1.23 (inactive); in test [5], -0.355 (inactive); in [6], 1.1 (inactive); in test [7], -0.101. Also, the z-score in [8] was 1.18 (inactive); in test [9] it was 0.676 (inactive); in test [10] it was 1.61; in [11], -0.931; in test [12] it was -0.826; in test [13], -0.66. Also, the z-score is -3.3 in [14]; -4.46 in [15]; -0.341 in test [16]; 0.523 (inactive) in test [17]; -1.14 in test [18]; -1.79 in test [19]. The z-score in [20] is -1.63 (inactive). This compound also had a composite z-score in [2] of 0.802.

For `COCCOC(=O)N1C(=O)[C@@]2(c3cc(C#CCNC(N)=O)ccc31)[C@H](C(=O)NC[C@H](O)c1ccccc1)[C@H]1C(=O)O[C@H](c3ccccc3)[C@H](c3ccccc3)N1[C@@H]2c1ccc(OCCO)cc1`, the z-score in [1] is -0.242 (inactive); in test [3] it was 2.83 (inactive); in test [4] it was 0.757 (inactive); in test [5] it was 0.742 (inactive); in test [6] it was 0.581 (inactive); in test [7], 0.457. The z-score was 2.5 (inactive) in test [8]; 1.01 (inactive) in [9]; -0.677 in [10]; -0.877 in test [11]; -0.116 in test [12]; -1.07 in test [13]. The z-score is -0.286 in test [14]; 0.995 in [15]; -1.61 in [16]; 0.213 (inactive) in [17]; 0.418 in test [18]; -0.193 in test [19]. Besides, the z-score in test [20] was 0.637 (inactive). This compound yielded a composite z-score in [2] of 0.278.

As to `COc1ccc([Si](C)(C)[C@H]2[C@H](CC(=O)N3Cc4ccccc4C[C@H]3CO)O[C@@]3(C(=O)N(Cc4cccc(N5C(=O)c6cccc7cccc5c67)c4)c4ccccc43)[C@@H]2C)cc1`, the z-score in test [1] is -0.437 (inactive); in [3], 5.25 (inactive); in test [4] it was 0.572 (inactive); in test [5], 1 (inactive); in test [6], 0.793 (inactive); in [7], -0.112. Besides, the z-score in [8] was -1.79 (inactive); in test [9] it was -0.0145 (inactive); in test [10], -0.799; in [11], 0.653; in [12], 0.986; in test [13], -0.475. For the same compound, the z-score in test [14] was -2.54; in test [15] it was -4.12; in test [16] it was 0.813; in test [17], 0.611 (inactive); in test [18], -1.19; in test [19] it was -1.72. In addition, the z-score in test [20] is -1.02 (inactive). In test [2], this compound had a composite z-score of -0.362.

For `O=C1NC(=O)C2C1C=CC(C(O)c1cccc(O)c1)N2Nc1ccc(Cl)cc1Cl` (stereo not given), the z-score in test [1] was -4.5 (inactive); in test [3], 4.82 (inactive); in [4] it was 1.36 (inactive); in [5] it was -0.608 (inactive); in test [6] it was 0.901 (inactive); in [7] it was -1.22. The z-score was -0.897 (inactive) in test [8]; -5.3 (inactive) in test [9]; -3.11 in test [10]; -1.09 in [11]; -0.648 in test [12]; -1.13 in test [13]. Moreover, the z-score in test [14] was -3.03; in test [15] it was -1.52; in test [16] it was -2.54; in test [17], -0.299 (inactive); in test [18], -0.39; in [19] it was 0.0224. Besides, the z-score in test [20] is -0.728 (inactive). In test [2], the composite z-score came to 0.139.

The values are drawn from PubChem BioAssay.
